The record followed here is PubChem BioAssay.

A number with no mark means an inactive call. For some of these results: Potency and affinity values are given separately. Calls of active or inactive are those of the source. Unless noted, no rule for the calls is given here.

A short description of assay [1]: antimalarial activity against Dd2 strain (AID 2302;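 active = growth inhibition above 50% at the single 2 µM test dose, taken to imply half-maximal potency below 2 µM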;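 also: 0% = DMSO untreated growth and 100% = chloroquine plus artemisinin killed control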). The settings on record: P. falciparum Dd2 in RBCs, LDH growth readout, 72 h; at 2 µM; hits give high values.
A short description of assay [2]: HepG2 cytotoxicity, primary screen, cytotoxicity control for P. falciparum antimalarial project, cell-based, ATP luminescence (AID 2303;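 active = inhibition above 50%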;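 also: 0% = DMSO wells and 100% = digitonin-killed cells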). Conditions: HepG2 viability, 24-48 h, at 10 µM, hits give high values.
Assay [3] concerns the target L-lactate dehydrogenase (Plasmodium falciparum (isolate CDC / Honduras)) (UniProt Q27743). In words: PfLDH activity inhibition – cell lysate, 3D7 strain, counter-screen for P. falciparum growth inhibition project (AID 2304).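 Also: 0% = vehicle and 100% = reference inhibitor.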 The settings on record: P. falciparum 3D7 crude extract, LDH APAD/NBT absorbance; at 2 µM; hits give high values. For orientation: The purpose of a counterscreen is to sort out artefacts and off-target activity.

The nature of assay [4]: inhibition of 3D7 malaria parasite growth – strain 3D7 (AID 2306).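 Also: 0% = DMSO wells and 100% = chloroquine plus artemisinin control wells.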 The settings on record: P. falciparum 3D7 erythrocytic growth, LDH absorbance, 72 h; at 2 µM; hits give high values.
Assay [5] has as its target Calcium-dependent protein kinase 1 (Plasmodium falciparum (isolate 3D7)) (UniProt P62344). In words: PfCDPK1 kinase inhibitors, biochemical, TCAMS library (AID 1159585; cut-off not given, nearly all actives have IC50 up to about 0.98 µM;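 also: inhibitors leave more ATP so luminescence rises with inhibition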). The settings on record: recombinant PfCDPK1, Kinase-Glo ATP depletion luminescence. (In general: Kinase-Glo measures the ATP left after a reaction by luminescence.)
For assay [6], the target named is Plasmodium falciparum protein kinase 6 (PK6, PF3D7_1337100) (UniProt Q8IDW1). In words: PfPK6 kinase inhibitors, biochemical, TCAMS library (AID 1159586). The settings on record: recombinant PfPK6, Kinase-Glo ATP depletion luminescence.
Assay [7] addresses Protein kinase 7 (PK7), Plasmodium falciparum 3D7 (PF3D7_0213400) (UniProt Q7YTF7). In words: inhibition of Plasmodium PK7 catalytic activity – biochemical, TCAMS antimalarial set, Kinase-Glo luminescence (AID 1159587). The settings on record: recombinant PfPK7, Kinase-Glo ATP depletion luminescence.
Assay [8] concerns the target Calcium-dependent protein kinase 4 (Plasmodium falciparum (isolate 3D7)) (UniProt Q8IBS5). In words: PfCDPK4 kinase inhibitors, biochemical, TCAMS library (AID 1159588; cut-off not given, nearly all actives have IC50 up to about 0.91 µM). Conditions: recombinant PfCDPK4, Kinase-Glo ATP depletion luminescence.

Calcium-dependent protein kinase 4 (Plasmodium falciparum (isolate 3D7)), sequence (Q8IBS5 whole entry, looked up): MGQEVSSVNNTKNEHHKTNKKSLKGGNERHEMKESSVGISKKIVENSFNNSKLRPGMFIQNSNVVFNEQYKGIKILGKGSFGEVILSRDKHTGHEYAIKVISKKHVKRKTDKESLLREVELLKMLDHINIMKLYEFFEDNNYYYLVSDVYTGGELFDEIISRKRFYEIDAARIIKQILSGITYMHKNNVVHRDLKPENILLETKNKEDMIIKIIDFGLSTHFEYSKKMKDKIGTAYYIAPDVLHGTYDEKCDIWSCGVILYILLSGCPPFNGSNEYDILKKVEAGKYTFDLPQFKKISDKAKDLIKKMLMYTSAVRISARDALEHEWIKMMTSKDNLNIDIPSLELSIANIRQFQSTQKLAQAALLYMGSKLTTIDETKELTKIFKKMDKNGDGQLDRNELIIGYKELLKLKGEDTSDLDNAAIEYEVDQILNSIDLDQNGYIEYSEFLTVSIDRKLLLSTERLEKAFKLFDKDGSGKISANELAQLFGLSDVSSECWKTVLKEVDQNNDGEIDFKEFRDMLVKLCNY
Plasmodium falciparum protein kinase 6 (PK6, PF3D7_1337100), sequence (Q8IDW1 1-305): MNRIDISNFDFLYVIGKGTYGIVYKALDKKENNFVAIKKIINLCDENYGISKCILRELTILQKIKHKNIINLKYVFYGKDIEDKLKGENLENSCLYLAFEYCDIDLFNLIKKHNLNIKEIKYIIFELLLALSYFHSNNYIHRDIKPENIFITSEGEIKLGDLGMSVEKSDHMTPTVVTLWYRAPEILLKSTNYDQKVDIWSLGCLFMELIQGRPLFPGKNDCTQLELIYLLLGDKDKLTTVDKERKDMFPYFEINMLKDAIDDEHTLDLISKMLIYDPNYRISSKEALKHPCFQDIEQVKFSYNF
Protein kinase 7 (PK7), Plasmodium falciparum 3D7 (PF3D7_0213400), sequence (Q7YTF7 1-343): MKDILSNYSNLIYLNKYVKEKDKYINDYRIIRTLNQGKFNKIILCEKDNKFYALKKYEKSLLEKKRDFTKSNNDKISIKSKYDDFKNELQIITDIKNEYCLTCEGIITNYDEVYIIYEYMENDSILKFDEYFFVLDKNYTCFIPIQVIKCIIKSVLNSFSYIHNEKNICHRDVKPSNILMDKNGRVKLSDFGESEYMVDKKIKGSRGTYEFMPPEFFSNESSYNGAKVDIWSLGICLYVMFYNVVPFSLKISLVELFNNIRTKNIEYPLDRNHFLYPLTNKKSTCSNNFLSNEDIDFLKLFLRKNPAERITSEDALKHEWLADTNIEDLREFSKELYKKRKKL
Calcium-dependent protein kinase 1 (Plasmodium falciparum (isolate 3D7)), sequence (P62344 whole entry, looked up): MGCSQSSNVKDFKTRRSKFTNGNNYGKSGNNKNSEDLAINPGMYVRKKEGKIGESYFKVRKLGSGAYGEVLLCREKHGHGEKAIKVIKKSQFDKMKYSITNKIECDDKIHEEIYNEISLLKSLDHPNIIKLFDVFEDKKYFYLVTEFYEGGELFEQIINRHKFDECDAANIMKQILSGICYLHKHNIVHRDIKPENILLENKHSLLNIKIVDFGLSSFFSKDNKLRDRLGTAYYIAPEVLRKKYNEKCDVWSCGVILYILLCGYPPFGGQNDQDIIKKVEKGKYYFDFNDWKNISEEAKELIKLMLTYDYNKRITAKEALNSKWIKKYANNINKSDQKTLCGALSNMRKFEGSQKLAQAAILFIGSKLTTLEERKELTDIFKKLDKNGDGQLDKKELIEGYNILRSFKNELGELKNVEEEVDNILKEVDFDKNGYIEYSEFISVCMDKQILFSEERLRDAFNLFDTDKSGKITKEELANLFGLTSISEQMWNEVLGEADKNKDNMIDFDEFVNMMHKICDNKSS
L-lactate dehydrogenase (Plasmodium falciparum (isolate CDC / Honduras)), sequence (Q27743 whole entry, looked up): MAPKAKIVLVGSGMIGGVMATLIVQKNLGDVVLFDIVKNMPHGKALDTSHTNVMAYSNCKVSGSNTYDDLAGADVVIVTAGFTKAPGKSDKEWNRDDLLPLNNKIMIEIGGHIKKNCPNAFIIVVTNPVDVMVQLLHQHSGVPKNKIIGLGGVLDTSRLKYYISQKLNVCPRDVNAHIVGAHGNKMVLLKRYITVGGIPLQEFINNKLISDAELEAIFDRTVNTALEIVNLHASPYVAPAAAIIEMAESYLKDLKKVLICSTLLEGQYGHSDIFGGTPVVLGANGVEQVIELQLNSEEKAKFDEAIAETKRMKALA

As a reminder, the inhibition is the change of the read-out against control, counted positive when it falls. Consider `Cc1ccc(OCC2CCN(c3ncc(C(=O)NCCCN4CCCC4=O)cc3Cl)CC2)cc1`, for which the growth inhibition in assay [1] was 71% (active); in assay [4] it was 94% (active). Further, the inhibition is 7% in assay [2] and 0% in assay [3]. Further, the result in assay [5], in assay [6], in assay [7] and in assay [8] was inactive.

`O=C(/C=C/c1ccc(Cl)c(Cl)c1)NC1CCC(CN2CCC(c3nc4ccccc4s3)CC2)CC1` (stereo not given): the growth inhibition in assay [1] is 32%; in assay [4], 87% (active). Further, the values for the inhibition in assay [2] and in assay [3] were 50% (active) and -4%, respectively. Also, the outcome in assay [5], in assay [6], in assay [7] and in assay [8] was inactive.

As to `COCCn1c(-c2nc(-c3ccc(F)cc3)cnc2N)nc2ccccc21`, the growth inhibition in assay [1] and in assay [4] was 98% (active) throughout. Moreover, the inhibition in assay [2] was 16%; in assay [3] it was -6%. In addition, the outcome in assay [5], in assay [6], in assay [7] and in assay [8] was inactive.

Consider `CCOc1ccc2nc3cc(NC(=O)c4ccco4)ccc3c(N)c2c1`, for which the growth inhibition is 56% (active) in assay [1] and 101% (active) in assay [4]. Further, the figures for the inhibition in assay [2] and in assay [3] were 36% and -1%, respectively. Moreover, the outcome in assay [5], in assay [6], in assay [7] and in assay [8] was inactive.

For the compound `CCCCCCCc1c2c(C)c(C(=O)OCC)nc-2cc2n1CC(C)=C2C`, the growth inhibition in assay [1] is 10%; in assay [4] it was 89% (active). Also, the values for the inhibition in assay [2] and in assay [3] were 11% and 1%, respectively. Further, the outcome in assay [5], in assay [6], in assay [7] and in assay [8] was inactive.

For `Cc1ccccc1NC(=O)C1CSCN1C(=O)OCc1ccccc1` (stereo not given), the growth inhibition was -1% in assay [1] and 91% (active) in assay [4]. The inhibition in assay [2] is 8%; in assay [3], -1%. Moreover, the result in assay [5], in assay [6], in assay [7] and in assay [8] was inactive.

Take `COc1ccc(CNC(=O)NC2CCN(c3ccnc(Nc4ccc(OC)cc4)n3)C2)cc1` (stereo not given): the growth inhibition in assay [1] was 80% (active); in assay [4], 87% (active). Besides, the inhibition in assay [2] was 27%; in assay [3], 1%. For the same compound, the outcome in assay [5], in assay [6], in assay [7] and in assay [8] was inactive.

Regarding `COC(=O)c1cccc(NC(=O)NC2CCN(c3ccnc(NCc4ccc(F)cc4)n3)CC2)c1`, the growth inhibition was 39% in assay [1] and 93% (active) in assay [4]. Moreover, the inhibition in assay [2] is 29%; in assay [3], 5%. In addition, the result in assay [5], in assay [6], in assay [7] and in assay [8] was inactive.

As to `CN1CCN(c2ccc(-c3nc4c(C(N)=O)c(OCc5cc(Cl)cc(Cl)c5)ccc4[nH]3)cc2)CC1`, the growth inhibition was 85% (active) in assay [1] and 100% (active) in assay [4]. Moreover, the inhibition in assay [2] was 45%; in assay [3], -2%. Moreover, the result in assay [5], in assay [6], in assay [7] and in assay [8] was inactive.

As for `COc1cccc(C(=O)Nc2ccc(Nc3nc(C)cc(N(C)C)n3)cc2)c1`, the results for the growth inhibition in assay [1] and in assay [4] were 33% and 92% (active), respectively. Also, the inhibition is 1% in assay [2] and -2% in assay [3]. For the same compound, the outcome in assay [5], in assay [6], in assay [7] and in assay [8] was inactive.

For `CC1(C)N=C(N)N=C(N)N1OCc1ccc(-c2ccccc2)cc1`, the growth inhibition is 97% (active) in assay [1] and 95% (active) in assay [4]. The inhibition was 64% (active) in assay [2] and -6% in assay [3]. Further, the result in assay [5], in assay [6], in assay [7] and in assay [8] was inactive.

Consider `O=C(/C=C/c1ccc(Cl)c(Cl)c1)NCCCCCN1CCCN(C(=S)Nc2cccc(Cl)c2)CC1`, for which the growth inhibition in assay [1] was 7%; in assay [4], 93% (active). The inhibition in assay [2] was 19%; in assay [3] it was 0%. The result in assay [5], in assay [6], in assay [7] and in assay [8] was inactive.

As for `COc1cc(OC)c2c(C)cc(NCCCN3CCOCC3)nc2c1`, the growth inhibition in assay [1] is 3%; in assay [4] it was 99% (active). In addition, the inhibition in assay [2] was 6%; in assay [3] it was 0%. Moreover, the result in assay [5], in assay [6], in assay [7] and in assay [8] was inactive.

As for `COc1cccc(NC(=O)[C@H](C)n2c(=O)[nH]c3ccccc3c2=O)c1`, the growth inhibition was 92% (active) in assay [1] and 100% (active) in assay [4]. In addition, the values for the inhibition in assay [2] and in assay [3] were 8% and -3%, respectively. In addition, the outcome in assay [5], in assay [6], in assay [7] and in assay [8] was inactive.

Consider `CCN(CCN(C)C)Cc1ccc(-c2ccc(NS(=O)(=O)c3cccc4cccnc34)cc2)cc1`, for which the growth inhibition in assay [1] is 57% (active); in assay [4], 91% (active). For the same compound, the values for the inhibition in assay [2] and in assay [3] were 16% and 1%, respectively. In addition, the outcome in assay [5], in assay [6], in assay [7] and in assay [8] was inactive.

`N#Cc1ccc(-c2ccc(C(=O)NCCCCN3CCC(c4ccc5c(c4OCc4ccncc4)CCCC5)CC3)cc2)cc1`: the growth inhibition is 57% (active) in assay [1] and 81% (active) in assay [4]. The inhibition in assay [2] was 41%; in assay [3], 1%. Also, the result in assay [5], in assay [6], in assay [7] and in assay [8] was inactive.

Regarding `COc1cc(Nc2nccc(N3CCC(NC(=O)c4cc5ccccc5s4)C3)n2)cc(OC)c1OC` (stereo not given), the values for the growth inhibition in assay [1] and in assay [4] were 50% (active) and 96% (active), respectively. Moreover, the inhibition in assay [2] and in assay [3] was 2% in each case. Also, the result in assay [5], in assay [6], in assay [7] and in assay [8] was inactive.

For `CC(C)N1CCC(N(Cc2ccc(-c3ccc(Cl)cc3)cc2)C(=O)Cn2c(CCc3cccc(F)c3F)nc(=O)c3ccccc32)CC1`, the growth inhibition in assay [1] is 70% (active); in assay [4], 86% (active). Further, the values for the inhibition in assay [2] and in assay [3] were 61% (active) and 5%, respectively. In addition, the outcome in assay [5], in assay [6], in assay [7] and in assay [8] was inactive.

With `O=S(=O)(Nc1ccc(CCN2CCC(N3CCCCC3)CC2)cc1)c1ccc2ccccc2c1`, the growth inhibition in assay [1] is 80% (active); in assay [4] it was 101% (active). The inhibition in assay [2] was 44%; in assay [3], -2%. Also, the outcome in assay [5], in assay [6], in assay [7] and in assay [8] was inactive.

In the case of `CC(C)(C(=O)Nc1ccc(N2CCC3(CCCN(CC4CC4)C3)CC2)c(Cl)c1)c1cccc(C(F)(F)F)c1`, the growth inhibition in assay [1] is 0%; in assay [4] it was 92% (active). The inhibition was 27% in assay [2] and 4% in assay [3]. Moreover, the outcome in assay [5], in assay [6], in assay [7] and in assay [8] was inactive.
